{
  "source": "ChEMBL document CHEMBL5606460",
  "about": "“ASAP - DENV-2 NS2B-NS3 protease fluorescence single point” (2024)",
  "target": "Genome polyprotein (dengue virus type 2) (UniProt P29990)",
  "key": {"[1]": {"conditions": "Thailand/16681/1984, Concentration 25.0 uM, Number of replicates 1.0"}},
  "note": "In all, about 2,000 compounds went through this assay and about 110 (5.5%) showed an effect of 50% or more. What follows is part of a selection rich in strong results, with near analogues and random picks from the rest.",
  "data": [
    {"smiles": "CNS(=O)(=O)c1ccc(Oc2ccccc2Cl)cc1", "values": [
      {"measurement": "inhibition", "setting": "Thailand/16681/1984, Concentration 49.5 uM, Number of replicates 2.0, Standard deviation 2.6119045762628477 %", "value": -1.72, "unit": "%"},
      {"measurement": "inhibition", "setting": "Thailand/16681/1984, Concentration 99.01 uM, Number of replicates 2.0, Standard deviation 1.5233102161282106 %", "value": -0.429, "unit": "%"},
      {"measurement": "inhibition", "setting": "Thailand/16681/1984, Concentration 198.0 uM, Number of replicates 2.0, Standard deviation 1.4243001461587221 %", "value": 1.7, "unit": "%"}
    ]},
    {"smiles": "CNC(=O)c1cc(Cl)ccc1NS(=O)(=O)c1ccc(Oc2ccccc2Cl)cc1", "values": [
      {"measurement": "inhibition", "setting": "Thailand/16681/1984, Concentration 49.5 uM, Number of replicates 2.0, Standard deviation 2.214504665393713 %", "value": 57.1, "unit": "%"},
      {"measurement": "inhibition", "setting": "Thailand/16681/1984, Concentration 99.01 uM, Number of replicates 2.0, Standard deviation 0.44410505168195935 %", "value": 89.7, "unit": "%"},
      {"measurement": "inhibition", "setting": "Thailand/16681/1984, Concentration 198.0 uM, Number of replicates 2.0, Standard deviation 0.048202507704939286 %", "value": 89.7, "unit": "%"}
    ]},
    {"smiles": "O=S(=O)(Nc1ccc(Cl)cc1)c1ccc(Oc2ccccc2Cl)cc1", "values": [
      {"measurement": "inhibition", "setting": "Thailand/16681/1984, Concentration 49.5 uM, Number of replicates 2.0, Standard deviation 0.04775136783847868 %", "value": 12.2, "unit": "%"},
      {"measurement": "inhibition", "setting": "Thailand/16681/1984, Concentration 99.01 uM, Number of replicates 2.0, Standard deviation 0.32853232391890236 %", "value": 22.7, "unit": "%"},
      {"measurement": "inhibition", "setting": "Thailand/16681/1984, Concentration 198.0 uM, Number of replicates 2.0, Standard deviation 1.060565762839157 %", "value": 44.5, "unit": "%"}
    ]},
    {"smiles": "O=C(O)c1cc(Cl)ccc1NS(=O)(=O)c1ccc(Br)cc1", "values": [
      {"measurement": "inhibition", "setting": "Thailand/16681/1984, Concentration 49.5 uM, Number of replicates 2.0, Standard deviation 1.3795853744617563 %", "value": 7.98, "unit": "%"},
      {"measurement": "inhibition", "setting": "Thailand/16681/1984, Concentration 99.01 uM, Number of replicates 2.0, Standard deviation 2.3616490916140984 %", "value": 19.6, "unit": "%"},
      {"measurement": "inhibition", "setting": "Thailand/16681/1984, Concentration 198.0 uM, Number of replicates 2.0, Standard deviation 0.9946440456706616 %", "value": 67, "unit": "%"}
    ]},
    {"smiles": "O=C(O)c1cc(Cl)ccc1NS(=O)(=O)c1ccc(Oc2ccccc2Cl)cc1", "values": [
      {"measurement": "inhibition", "setting": "Thailand/16681/1984, Concentration 49.5 uM, Number of replicates 2.0, Standard deviation 0.09788858447746204 %", "value": 95.7, "unit": "%"},
      {"measurement": "inhibition", "setting": "Thailand/16681/1984, Concentration 99.01 uM, Number of replicates 2.0, Standard deviation 0.14802782416517393 %", "value": 94.6, "unit": "%"},
      {"measurement": "inhibition", "setting": "Thailand/16681/1984, Concentration 198.0 uM, Number of replicates 2.0, Standard deviation 0.06255266668592849 %", "value": 91.9, "unit": "%"}
    ]},
    {"smiles": "Cc1cc(CO)c2cccc(Cc3ccccc3C(=O)N[C@@H](CCCN)C(=O)O)c2n1", "values": [
      {"measurement": "inhibition", "setting": "Thailand/16681/1984, Concentration 49.95 uM, Number of replicates 2.0, Standard deviation 1.450239339781055 %", "value": -9.67, "unit": "%"},
      {"measurement": "inhibition", "setting": "Thailand/16681/1984, Concentration 99.9 uM, Number of replicates 2.0, Standard deviation 1.946109361538337 %", "value": 0.782, "unit": "%"}
    ]},
    {"smiles": "CCOC(=O)c1cc(CNCc2nnc3ccccn23)[nH]n1", "values": [
      {"measurement": "inhibition", "setting": "Thailand/16681/1984, Concentration 49.5 uM, Number of replicates 2.0, Standard deviation 0.017813955579008514 %", "value": 6.64, "unit": "%"},
      {"measurement": "inhibition", "setting": "Thailand/16681/1984, Concentration 99.01 uM, Number of replicates 2.0, Standard deviation 0.5926797733534107 %", "value": 7.63, "unit": "%"},
      {"measurement": "inhibition", "setting": "Thailand/16681/1984, Concentration 198.0 uM, Number of replicates 2.0, Standard deviation 1.0587355780894199 %", "value": 6.43, "unit": "%"}
    ]},
    {"smiles": "Cc1cc(CO)c2cccc(CC(=O)N[C@H](Cc3c[nH]cn3)C(=O)O)c2n1", "values": [
      {"measurement": "inhibition", "setting": "Thailand/16681/1984, Concentration 49.95 uM, Number of replicates 2.0, Standard deviation 0.5871204354474296 %", "value": 9.25, "unit": "%"},
      {"measurement": "inhibition", "setting": "Thailand/16681/1984, Concentration 99.9 uM, Number of replicates 2.0, Standard deviation 0.6044303147182479 %", "value": 24.8, "unit": "%"}
    ]},
    {"smiles": "O=Cc1ccc(N2CCC(C(=O)N3CCN(Cc4ccc(Cl)nc4)CC3)CC2)cc1", "values": [
      {"measurement": "inhibition", "setting": "[1]", "value": 10.1, "unit": "%"}
    ]},
    {"smiles": "C[C@H](NC(=O)C1CCN(c2ccc(C=O)cc2)CC1)c1cccc(C(F)(F)F)c1", "values": [
      {"measurement": "inhibition", "setting": "[1]", "value": 11, "unit": "%"}
    ]},
    {"smiles": "O=Cc1ccc(N2CCC(C(=O)N[C@H]3C[C@@H]3c3ccc(F)c(F)c3)CC2)cc1", "values": [
      {"measurement": "inhibition", "setting": "[1]", "value": 12.2, "unit": "%"}
    ]},
    {"smiles": "O=Cc1ccc(N2CCC(C(=O)NCc3ccccc3OC(F)(F)F)CC2)cc1", "values": [
      {"measurement": "inhibition", "setting": "[1]", "value": 12.7, "unit": "%"}
    ]},
    {"smiles": "O=Cc1ccc(N2CCC(C(=O)Nc3ccc(Oc4ccc(Cl)cc4)cc3)CC2)cc1", "values": [
      {"measurement": "inhibition", "setting": "[1]", "value": 3.01, "unit": "%"}
    ]},
    {"smiles": "O=C(c1cc2ccccc2[nH]1)N1CCC[C@H](c2c[nH]c3ncccc23)C1", "values": [
      {"measurement": "inhibition", "setting": "Thailand/16681/1984, Concentration 49.5 uM, Number of replicates 2.0, Standard deviation 0.6846779142829902 %", "value": 3.74, "unit": "%"},
      {"measurement": "inhibition", "setting": "Thailand/16681/1984, Concentration 99.01 uM, Number of replicates 2.0, Standard deviation 0.6286192340156203 %", "value": 6.35, "unit": "%"},
      {"measurement": "inhibition", "setting": "Thailand/16681/1984, Concentration 198.0 uM, Number of replicates 2.0, Standard deviation 0.39513209958624096 %", "value": 4.86, "unit": "%"}
    ]},
    {"smiles": "O=Cc1ccc(N2CCC(C(=O)N3CCO[C@@H](c4ccccc4)C3)CC2)cc1", "values": [
      {"measurement": "inhibition", "setting": "[1]", "value": 8.68, "unit": "%"}
    ]},
    {"smiles": "Cc1cc(CO)c2cccc(Cc3cccc(C(=O)NCCN4CCOCC4)c3)c2n1", "values": [
      {"measurement": "inhibition", "setting": "Thailand/16681/1984, Concentration 49.95 uM, Number of replicates 2.0, Standard deviation 1.1800261159088588 %", "value": -8.12, "unit": "%"},
      {"measurement": "inhibition", "setting": "Thailand/16681/1984, Concentration 99.9 uM, Number of replicates 2.0, Standard deviation 0.7869239771342965 %", "value": -3.46, "unit": "%"}
    ]},
    {"smiles": "O=C(NCC1(c2ccncc2F)CCC1)[C@@]1(c2ccc(F)cc2)CCCNC1", "values": [
      {"measurement": "inhibition", "setting": "Thailand/16681/1984, Concentration 49.5 uM, Number of replicates 2.0, Standard deviation 0.9074685157350926 %", "value": -2.89, "unit": "%"},
      {"measurement": "inhibition", "setting": "Thailand/16681/1984, Concentration 99.01 uM, Number of replicates 2.0, Standard deviation 1.7740222143666056 %", "value": -1.32, "unit": "%"},
      {"measurement": "inhibition", "setting": "Thailand/16681/1984, Concentration 198.0 uM, Number of replicates 2.0, Standard deviation 1.670161679604597 %", "value": -0.296, "unit": "%"}
    ]},
    {"smiles": "Cc1cc(CO)c2cccc(Cc3cccc(C(=O)N[C@@H](CCN)C(=O)O)c3)c2n1", "values": [
      {"measurement": "inhibition", "setting": "Thailand/16681/1984, Concentration 49.95 uM, Number of replicates 2.0, Standard deviation 0.6194784255105775 %", "value": -9.07, "unit": "%"},
      {"measurement": "inhibition", "setting": "Thailand/16681/1984, Concentration 99.9 uM, Number of replicates 2.0, Standard deviation 14.524673907807347 %", "value": 0.432, "unit": "%"}
    ]},
    {"smiles": "Cc1cc(CO)c2cccc(CC(=O)N[C@@H](CCC(N)=O)C(=O)O)c2n1", "values": [
      {"measurement": "inhibition", "setting": "Thailand/16681/1984, Concentration 49.95 uM, Number of replicates 2.0, Standard deviation 0.1031646955614498 %", "value": 95.6, "unit": "%"},
      {"measurement": "inhibition", "setting": "Thailand/16681/1984, Concentration 99.9 uM, Number of replicates 2.0, Standard deviation 0.012461980167701147 %", "value": 98.7, "unit": "%"}
    ]},
    {"smiles": "Cc1cc(CO)c2cccc(Cc3cccc(C(=O)N[C@@H](CCCN)C(=O)O)c3)c2n1", "values": [
      {"measurement": "inhibition", "setting": "Thailand/16681/1984, Concentration 49.95 uM, Number of replicates 2.0, Standard deviation 0.7049975000059713 %", "value": -1.78, "unit": "%"},
      {"measurement": "inhibition", "setting": "Thailand/16681/1984, Concentration 99.9 uM, Number of replicates 2.0, Standard deviation 0.2824297407941699 %", "value": 11.7, "unit": "%"}
    ]},
    {"smiles": "Cc1cc(CO)c2cccc(CC(=O)N[C@@H](C)C(N)=O)c2n1", "values": [
      {"measurement": "inhibition", "setting": "Thailand/16681/1984, Concentration 49.95 uM, Number of replicates 2.0, Standard deviation 0.6764350022386235 %", "value": -6.74, "unit": "%"},
      {"measurement": "inhibition", "setting": "Thailand/16681/1984, Concentration 99.9 uM, Number of replicates 2.0, Standard deviation 0.17585957987303982 %", "value": -4.59, "unit": "%"}
    ]},
    {"smiles": "Cc1cc(CO)c2cccc(Cc3cccc(C(=O)N[C@@H](CCC(N)=O)C(=O)O)c3)c2n1", "values": [
      {"measurement": "inhibition", "setting": "Thailand/16681/1984, Concentration 49.95 uM, Number of replicates 2.0, Standard deviation 0.9076569964416333 %", "value": 26.5, "unit": "%"},
      {"measurement": "inhibition", "setting": "Thailand/16681/1984, Concentration 99.9 uM, Number of replicates 2.0, Standard deviation 0.5346782919570826 %", "value": 79, "unit": "%"}
    ]},
    {"smiles": "Cc1cc(CO)c2cccc(Cc3ccccc3C(=O)N[C@@H](CCC(N)=O)C(=O)O)c2n1", "values": [
      {"measurement": "inhibition", "setting": "Thailand/16681/1984, Concentration 49.95 uM, Number of replicates 2.0, Standard deviation 0.9816783263695582 %", "value": 12.6, "unit": "%"},
      {"measurement": "inhibition", "setting": "Thailand/16681/1984, Concentration 99.9 uM, Number of replicates 2.0, Standard deviation 0.9155644195718532 %", "value": 39.4, "unit": "%"}
    ]}
  ]
}
